Assay outcomes (PubChem BioAssay)
PHOSPHO1 block: PubChem AID 1565. Phosphoethanolamine/phosphocholine phosphatase (Homo sapiens), Q8TCT1. recombinant PHOSPHO1, absorbance phosphatase assay. inhibition, % at 13.3 µM. 290,000 compounds, 1.1% hits; in the data active = inhibition above about 60%
Target sequence (Q8TCT1 whole entry, looked up): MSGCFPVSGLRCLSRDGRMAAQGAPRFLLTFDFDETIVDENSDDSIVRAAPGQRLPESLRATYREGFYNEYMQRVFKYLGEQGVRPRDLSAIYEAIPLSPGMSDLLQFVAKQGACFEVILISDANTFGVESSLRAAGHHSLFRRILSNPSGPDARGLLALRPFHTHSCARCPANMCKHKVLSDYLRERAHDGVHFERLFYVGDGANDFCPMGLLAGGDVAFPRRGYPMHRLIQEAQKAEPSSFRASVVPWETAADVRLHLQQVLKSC
Cardio protect: cardioprotection against H2O2-induced cell death, primary screen, uHTS, H9c2 cells, ATPLite luminescence; H9c2 cardiomyocytes, H2O2 injury protection, 2 h; 360,000 compounds, 0.63% hits; protection from H2O2 cell death, % at 20 µM; AID 588492, 2011;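 active = compounds giving at least 50% protection of heart cells from peroxide-induced death in the single-dose screen, raw or plate-pattern-corrected value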
PfG6PD inh: PfG6PD enzyme inhibitors, primary screen, biochemical, fluorescence intensity, uHTS | glucose-6-phosphate dehydrogenase-6-phosphogluconolactonase (Plasmodium falciparum 3D7) | PfGluPho enzyme, NADPH resazurin-diaphorase fluorescence | 350,000 compounds, 0.78% hits | inhibition, % at 20 µM | AID 504690, 2011;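 active = inhibition reaching at least a set limit at 20 µM in the primary screen, cut at about 59% in these data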
PfM18AAP inh: PfM18AAP inhibitors, malaria aminopeptidase, primary screen, biochemical, QFRET, recombinant enzyme. M18 aspartyl aminopeptidase (Plasmodium falciparum 3D7). H-Glu-NHMec fluorogenic cleavage. inhibition, % at 7.35 µM. 290,000 compounds, 1.2% hits;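 active = inhibition above the campaign mean inhibition over all tested compounds plus 3 SD, cut at about 28% in these data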
ALR H2O2 inh: inhibitors of human ALR sulfhydryl oxidase, primary screen, biochemical, H2O2 detection, HRP-luminol luminescence, single point. FAD-linked sulfhydryl oxidase ALR (Homo sapiens), P55789. inhibition, % (no concentration beside the values). AID 485317, 2010. 290,000 compounds, 3.8% hits. purified ALR, DTT oxidation;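 active = mean replicate inhibition above about 79%, with every replicate also reaching it, limit read from the data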
Target sequence (P55789 whole entry, looked up): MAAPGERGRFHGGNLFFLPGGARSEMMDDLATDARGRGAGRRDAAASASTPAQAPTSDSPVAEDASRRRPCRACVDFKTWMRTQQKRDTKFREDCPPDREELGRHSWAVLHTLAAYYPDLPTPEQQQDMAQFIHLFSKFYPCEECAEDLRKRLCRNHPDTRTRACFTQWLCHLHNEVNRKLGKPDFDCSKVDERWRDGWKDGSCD
A number is an active result. An excerpt weighted towards active compounds, which were near 5.6% of everything screened.

How did Cc1[nH]c2ccc(C(=O)N3CCCCC3)cc2c1C do in these assays?
PHOSPHO1 block: inactive; Cardio protect: inactive; PfG6PD inh: inactive; PfM18AAP inh: inactive; ALR H2O2 inh: 96

How did C=CCN(Cc1cccs1)C(=O)CN1CCN(S(=O)(=O)c2ccc3c(c2)OCCCO3)CC1 do in these assays?
Cardio protect: inactive; PfG6PD inh: inactive

What do the screens show for `CCN(CCNC(=O)C1CC(=O)N(CCc2ccccc2)C1)c1ccccc1` (configuration not stated)?
PHOSPHO1 block: inactive; Cardio protect: inactive; PfG6PD inh: inactive; PfM18AAP inh: inactive; ALR H2O2 inh: 99

What do the screens show for `CCCCn1c(NCCO)nc2ccccc21`?
PHOSPHO1 block: inactive; Cardio protect: inactive; PfG6PD inh: inactive; PfM18AAP inh: inactive; ALR H2O2 inh: 97.8

How did Cc1cccc(Nc2nc(CC(=O)O)cs2)c1 do in these assays?
PHOSPHO1 block: inactive; Cardio protect: inactive; PfG6PD inh: inactive; PfM18AAP inh: inactive; ALR H2O2 inh: inactive

Results for O=C(NCC1CCCCC1)c1cccc(S(=O)(=O)N2CCCC2)c1 ?
Cardio protect: inactive; PfG6PD inh: inactive; ALR H2O2 inh: inactive

Results for CCn1c(/C=C/c2c[nH]c3ccccc23)nc2ccccc2c1=O ?
PHOSPHO1 block: inactive; Cardio protect: inactive; PfG6PD inh: inactive; PfM18AAP inh: inactive; ALR H2O2 inh: inactive

What do the screens show for `COc1cc(C(=O)C(=O)c2ccc(O)c(OC)c2)ccc1O`?
PHOSPHO1 block: inactive; Cardio protect: inactive; PfG6PD inh: inactive; PfM18AAP inh: inactive; ALR H2O2 inh: 100

Results for O=C(NNS(=O)(=O)c1ccc2ccccc2c1)c1cc(-c2ccccn2)nc2ccccc12 ?
PHOSPHO1 block: inactive; Cardio protect: inactive; PfG6PD inh: inactive; PfM18AAP inh: inactive; ALR H2O2 inh: 96

How did COc1ccc(-c2nc(CS(=O)CC(=O)NC3CCC(C)CC3)c(C)o2)cc1OC (configuration not stated) do in these assays?
PHOSPHO1 block: inactive; Cardio protect: inactive; PfG6PD inh: inactive; PfM18AAP inh: inactive; ALR H2O2 inh: 99

What do the screens show for `O=C(Cn1[nH]c(=O)c2ccccc2c1=O)N1CC=C(c2ccccc2)CC1`?
PHOSPHO1 block: inactive; Cardio protect: 47.9; PfG6PD inh: inactive; PfM18AAP inh: inactive; ALR H2O2 inh: inactive

Results for CCn1cc(/C=C(\NC(=O)c2cc(OC)c(OC)c(OC)c2)C(=O)NCCCN2CCOCC2)c2ccccc21 ?
PHOSPHO1 block: 65; Cardio protect: inactive; PfG6PD inh: inactive; PfM18AAP inh: inactive; ALR H2O2 inh: inactive

Results for CC(C)n1nnc(-c2ccc(OCc3ccccc3F)cc2)n1 ?
PHOSPHO1 block: inactive; Cardio protect: inactive; PfG6PD inh: inactive; PfM18AAP inh: inactive; ALR H2O2 inh: inactive

What do the screens show for `O=C(NCc1ccccc1)c1cc(C2COCCN2S(=O)(=O)c2cccs2)on1` (configuration not stated)?
Cardio protect: inactive

What do the screens show for `COc1cccc(-c2nc(CS(=O)CC(=O)NC3CCCCC3)c(C)o2)c1` (configuration not stated)?
PHOSPHO1 block: inactive; Cardio protect: inactive; PfG6PD inh: inactive; PfM18AAP inh: inactive; ALR H2O2 inh: 99

What do the screens show for `COc1ccc(C(=O)NC(Nc2ccc(C)cc2)C(Cl)(Cl)Cl)cc1` (configuration not stated)?
PHOSPHO1 block: inactive; Cardio protect: inactive; PfG6PD inh: inactive; PfM18AAP inh: inactive; ALR H2O2 inh: inactive

Results for CCOC(=O)N1CCN(C(=O)c2ccc3c(c2)N(Cc2ccccc2)CCS3)CC1 ?
PHOSPHO1 block: inactive; Cardio protect: inactive; PfG6PD inh: inactive; PfM18AAP inh: inactive; ALR H2O2 inh: 98

What do the screens show for `CC1CCCC(C)N1c1nnc(NC(=O)Cn2c(=O)oc3ccccc32)s1` (configuration not stated)?
PHOSPHO1 block: 62; Cardio protect: inactive; PfG6PD inh: inactive; PfM18AAP inh: inactive; ALR H2O2 inh: inactive

Results for O=C1CCCC2=C1C(c1cccs1)Nc1ccccc1N2 (configuration not stated) ?
PHOSPHO1 block: inactive; Cardio protect: inactive; PfG6PD inh: inactive; PfM18AAP inh: inactive

What do the screens show for `Cc1cc[n+](-c2[nH]c(=O)sc2/C=N/N=C(\[O-])c2ccncc2)cc1C`?
PHOSPHO1 block: inactive; Cardio protect: inactive; PfG6PD inh: inactive; PfM18AAP inh: 29; ALR H2O2 inh: inactive

How did CCn1c(SCC(=O)Nc2ccc(C)cc2)nc(O)cc1=O do in these assays?
PHOSPHO1 block: inactive; Cardio protect: inactive; PfG6PD inh: inactive; PfM18AAP inh: inactive; ALR H2O2 inh: 99
